LMNA splice mod – changes lamin A minigene splicing in HeLa cells | HeLa LMNA splicing GFP/RFP minigene ratio, 48 h | Potency, µM (doses to about 46.1 µM), inactives show top-dose ratio change, negative = inhibition, actives largely listed as inhibitors | 200,000 compounds, 0.01% hits; active = well fitted inhibition curve with a large enough effect in the signal ratio, with a control signal flat, not every such curve was filed as active; inconclusive = small, poorly fitted or top-dose-only effect, or effect the other way, or a change in a side signal; the % refers to the signal ratio
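S3 HeLa stable clones carrying a lamin A-EGFP splicing minigene plus DsRed2 were seeded at 600 cells/well in Opti-MEM with 2% FBS, pin-dosed and incubated 48 h at 37°C. Acumen cytometry (488 nm) gave the GFP/RFP total-intensity ratio.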
GAA spleen mod – inhibits or activates alpha-glucosidase in human spleen homogenate | P10253 | human spleen homogenate, 4-MU-alpha-glucoside fluorescence | Potency, µM (series often up to 79.9 µM), for inactives: top-dose activity change, negative = inhibition, hits mostly inhibitors | 240,000 compounds, 0.006% hits | AID 2112;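 also: 0% = enzyme with vehicle and -100% = no enzyme basal signal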
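Human spleen homogenate (1 ug) with 4-methylumbelliferyl-alpha-D-glucopyranoside (1 mM final) in 50 mM citrate/phosphate pH 5.0, 0.01% Tween-20; 40 min at 37 C. Stopped at pH 10; 4-MU fluorescence Ex 365/Em 440 nm; AC50 by Hill fit.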
GAA glycogen – GAA glycogen-cleavage inhibition or activation; P10253; recombinant GAA, glycogen substrate, Amplex Red glucose oxidase fluorescence; Potency, µM (doses to about 76.4 µM), for inactives: at the top dose activity change, negative = inhibition, actives largely listed as inhibitors; 300,000 compounds, 0.38% hits;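 also: 0% = full enzyme reaction and -100% = no-enzyme basal signal; the screen sought inhibitors and activators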
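Recombinant enzyme (4 nM final) with compounds titrated up to 77 uM and bovine liver glycogen (30 ug) in citrate pH 5.0, 0.01% Tween-20, 37 C 40 min. Released glucose detected by Amplex Red/glucose oxidase (Ex 573/Em 610); AC50 from Hill fits.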
N370S GC – inhibitors or activators of N370S glucocerebrosidase for Gaucher disease; Potency, µM (doses to about 59.4 µM), inactives show at the highest dose activity change, negative = inhibition, usual class: inhibitors; P04062; 330,000 compounds, 0.092% hits; N370S GC spleen homogenate, 4MU-glucoside fluorescence;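 also: 0% = full enzyme activity and -100% = no enzyme basal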
GAA inh – inhibitors of human lysosomal alpha-glucosidase; Potency, µM (titrated, usually from 76.9 µM), without a hit: at the highest dose activity change, negative = inhibition, most hits filed as inhibitors; P10253; purified human GAA, 4-MU-alpha-glucoside fluorescence; 200,000 compounds, 0.005% hits;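 also: plate controls were uninhibited enzyme wells for no effect and no-enzyme background for full effect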
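Endpoint fluorogenic read: 20 min room-temperature reaction of 4 nM human alpha-glucosidase with 400 uM 4-methylumbelliferyl-alpha-D-pyranoside, pH 5.0, quenched with 1M NaOH/1M glycine pH 10. AC50 from Hill modeling.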
Luc counter – blocks Kinase-Glo luciferase, a counter-screen artifact | Q27757 | AID 1379 | Kinase-Glo luciferase, ATP luminescence, 8 min | 200,000 compounds, 0.28% hits | Potency, µM (titrated, usually from 38.3 µM), inactives show at the top dose activity change, negative = inhibition, hits mostly inhibitors; also: nearly all actives have a fitted effect of over 60% in size
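Inhibition of Kinase-Glo luciferase light generation was assessed at 10 uM ATP in pH 7.2 imidazole buffer, with luminescence measured after eight minutes at ambient temperature.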
Starred values were filed as active, the others as inactive; ? = inconclusive; · = not tested or not shown; ! = a repeat was not active; [ ] = another dose, or the depositor's remark. Only some compounds are listed: those with a hit (about 0.52% of all), similar ones and a draw of the others. Unless noted, calls follow the shape of the dose curve; as a rule, active = well fitted curve in the direction sought with a large enough effect; inconclusive = small, poorly fitted or top-dose-only effect, or another doubt; inactive = no such curve, though single readings can be large; an effect the other way counts as inactive or inconclusive. Unless noted, % is scaled to controls: 0 for no effect and ±100 for the full control effect; potency is read from the fitted curve at half-maximal effect.

SMILES | LMNA splice mod | GAA spleen mod | GAA glycogen | N370S GC | GAA inh | Luc counter
O=C(C1=C[C@@H](c2ccc(C(F)(F)F)cc2)C[C@@H](OCc2ccc(CO)cc2)O1)N1CCN(Cc2ccc3c(c2)OCO3)CC1 | · | -16% | -7% | 10µM* | · | ·
CN1CCN(c2ncncc2-c2ccccc2Cl)CC1 | -1% | -2% | · | -9% | · | ·
COC(=O)Oc1ccccc1C(=O)O | -2% | 0% | · | -2% | · | 3%
COc1ccc2c(c1)C(=O)[C@H](OC(=O)NCc1ccco1)[C@@H](c1ccc(OC)c(Br)c1)O2 | · | 2% | · | -4% | · | -2%
CO[C@@H]1/C=C\O[C@]2(C)Oc3c(C)c(O)c4c(O)c(cc(O)c4c3C2=O)NC(=O)/C(C)=C\C=C/[C@H](C)[C@@H](O)[C@H](C)[C@H](O)C(C)[C@H](OC(C)=O)[C@@H]1C (stereo partly specified) | · | · | · | · | · | 0%[7.66 µM]
C#CCOCCOCCOCCNc1nc(N2CCN(C(=O)[C@H]([C@@H](C)CC)n3cc(CCCN=C(N)N)nn3)CC2)nc(N2CCN(C(=O)[C@H](CCCCN)n3cc(CCCC)nn3)CC2)n1 | 5% | -10% | 6% | -14% | 2% | 11%
Cc1ccc(-n2c(=O)c3ccc(C(=O)NCc4ccco4)cc3n(Cc3ccccc3C#N)c2=O)cc1 | 8% | -8% | 32µM*! | -9% | 4% | 4%
C/C(=N/NC(=O)c1ccccn1)c1ccc(O)cc1 | · | 6% | ? | 0% | · | ·
CCC(=O)Nc1ccccc1-c1nc2ccccc2n(C(CC)C(=O)Nc2cccc(C(C)=O)c2)c1=O (stereo unspecified) | · | · | -7%[76.3 µM] | · | · | ·
O=C(/C=C/c1ccc(Cl)cc1)Nc1nc(-c2cccs2)ns1 | ? | · | 10%[76.3 µM] | · | · | ·
O=C(Nc1cccc(-c2nc3ccccc3s2)c1)c1ccc2c(c1)OCO2 | 4% | 2% | 3% | -17% | 3% | -1%
COC(=O)CC1Oc2cc3oc4c(c3cc2O1)C(=O)CC(C)(C)C4 (stereo unspecified) | · | 3% | · | 20% | · | -2%
CCN(Cc1ccccc1)S(=O)(=O)c1ccc(C(=O)N(CCCN(C)C)c2nc3cc(C)cc(C)c3s2)cc1 | · | · | · | 14µM* | · | ·
CC1=C(C#N)C(c2ccc(O)cc2)C2=C(CC(C)(C)CC2=O)N1 (stereo unspecified) | -2% | -2% | 0% | -30% | 2% | 3%
COc1ccc(C2SCC(=O)N2CCc2ccc(OC)c(OC)c2)cc1 (stereo unspecified) | 16%[46 µM] | 7% | 5.6µM* | -13% | 1% | -1%
c1ccc2c(C3=NNC(=NC4CC4)SC3)c[nH]c2c1 | ? | -1% | -1% | -3% | -1% | -13%
CCOc1ccc(OCc2cccc(C(=O)O)c2)cc1 | 3% | -2% | -15% | -1% | 0% | 11µM*
Cc1c(CNCCc2ccc(S(N)(=O)=O)cc2)c(C(=O)O)c(C)n1Cc1ccc(Cl)cc1 | · | · | 50µM* | · | · | ·
COc1cc(CNc2ccc3[nH]c(=O)[nH]c3c2)cc(Br)c1OCC(=O)NC(C)(C)C | ? | -5% | 14µM* | · | -15% | -1%
O=C(/C=C\Nc1ccc2c(c1)OCO2)c1ccccn1 | 4% | -3% | -4% | 16% | 8% | 14µM*
Oc1ccc(NC(=S)N=Nc2c(O)[nH]c3ccccc23)cc1 | ? | -3% | 40µM* | -16% | -2% | 0%
CN1c2ccccc2C(C)(C)[C@]12C=Cc1cc(O)ccc1O2 | ? | -6% | 7.9µM* | -22% | -5% | -5%
CCSc1ncc(Cl)c(C(=O)Nc2c(C(=O)Nc3ccc(Cl)cc3)oc3ccccc23)n1 | · | · | -3%[76.3 µM] | · | · | ·
COc1ccccc1Nc1nnc(SCC2CCCCO2)s1 (stereo unspecified) | · | · | 6% | 25% | -5% | 8.9µM*
COc1ccc(/C=N/Nc2ncccc2[N+](=O)[O-])c(OC)c1 | · | -2% | ? | 0% | -5% | 11µM*
SMILES | LMNA splice mod | GAA spleen mod | GAA glycogen | N370S GC | GAA inh | Luc counter
CCN(CC)c1ccc(NC(=S)NC(=O)c2ccco2)cc1 | ? | -9% | 11µM* | -4% | 13% | 1%
CC1=C(C(=O)Nc2cccnc2)C(c2ccccc2)n2nc(SCc3ccccc3F)nc2N1 (stereo unspecified) | · | · | 1%[76.3 µM] | · | · | ·
CCOC(=O)c1c(C)n(C)c2ccc(O)c(CN(C)C)c12 | ? | -13% | 25µM* | -4% | -8% | -2%
CCCOc1ccc(CC2C(=O)Nc3ccc(Br)cc32)cc1 (stereo unspecified) | ? | · | -6%[76.3 µM] | · | · | ·
COc1ccc(Nc2nc(C)c(-c3ccccc3)s2)cc1 | -9% | -2% | 14µM* | -7% | -9% | 0%
Cc1cc(=O)oc2c(N)c(O)ccc12 | -2% | 6% | 10µM* | -11% | -1% | -3%
CN1CCN(c2ncncc2-c2ccc(N(C)C)cc2)CC1 | 7% | 7% | · | -2% | · | ·
c1ccc(N2CCN(c3ncccn3)CC2)cc1 | ? | -5% | 8% | 21% | 14% | 2%
CC/C(=C\C(=O)c1ccncc1)Nc1ccc(O)cc1 | ? | -8% | 45µM* | 3%[2.35 µM] | -8% | -3%
CCOC(=O)c1c(/N=C/c2cccc([N+](=O)[O-])c2O)sc2c1CCC2 | · | 0% | -15% | -9% | -3% | ·
Cc1noc(/C=C/Nc2ccc(F)cc2F)c1[N+](=O)[O-] | ? | -17% | 2% | -3% | -1% | ?
C/C(=C\C(=O)c1ccc(C)o1)Nc1ccc2c(c1)OCO2 | -1% | -3% | 28µM* | 17% | 3% | -4%
Cc1ccnc(NC(=O)c2cc3ccccc3o2)c1 | · | · | · | -16% | · | ·
Nc1ccccc1C(=O)/C=C/c1ccc2c(c1)OCO2 | ? | 2% | -3% | -4% | -1% | 10µM*!
CCc1nnc(NS(=O)(=O)c2ccc(N=Cc3c(C)[nH]n(-c4ccc(C)c(C)c4)c3=O)cc2)s1 | -5% | -9% | -13% | 7% | -5% | 2µM*
COc1ccc(NC(=O)CCN2CCN(CCO)CC2)c(OC)c1 | · | · | 3%[76.3 µM] | · | · | ·
O=C(Nc1ccc(N2CCOCC2)c(Cl)c1)c1c(F)c(F)c(F)c(F)c1F | ? | 2% | 3% | -3% | -4% | 4%
N#Cc1nc(-c2cccs2)oc1NCc1ccccc1 | 2% | 0% | ? | 29% | ? | -6%
CCOc1ccc(NC(=S)NNC(=O)c2ccc(Br)cc2)cc1 | · | 1% | 40µM* | -12% | -5% | 2%
COc1ccc(NS(=O)(=O)c2cc(C)ccc2C)cc1 | ? | 5% | -12% | -4% | -6% | -2%
CCOC(=O)c1c(C)n(-c2ccc(C)cc2)c2c(C(C(C)=O)C(=O)O)c(Br)c(O)c(O)c12 (stereo unspecified) | -3% | -8% | ? | ? | -4% | -4%
